# In the supplement of paper PMC10849652:
# The full data set covers some 8,800 targets. This sample favours those with a hit. About 0.5% of all pairs of compound and target were hits. Unmarked numbers belong to inactive results.
# Columns and labels:
# Assay in all cases: log2 fold change, soluble protein after heating vs DMSO (PISA); higher = thermal stabilisation; K562 lysate, 10 uM; active = over 0.2 and 3.5 SD of the protein, either way, in both replicates (recomputed)
# [1] = compound: C=CC(=O)N1CCC[C@@H](n2nc(-c3ccc(Oc4ccccc4)cc3)c3c(N)ncnc32)C1 [ibrutinib]
# Outline: (§1)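 Dounce homogenisation of K562 pellets in PBS pH 7.4 with 1 mM MgCl2 produced a crude extract, used at 1 mg/mL protein. Exposure to 10 μM compound lasted 30 min, and aliquots were then heated for 3 min across 48°C-58°C, pooled and brought to 0.5% NP-40 at 4°C. The supernatant after 21,000xg for 90 min was quantified by TMTpro 16plex LC-MS/MS with channel sums equalised. Duplicate values are given as log-two fold change in thermal stability relative to solvent controls.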
# [2] = compound: CC(=O)c1cnc2ccc(-c3cc(Cl)c(O)c(Cl)c3)nc2c1N[C@H]1CC[C@H](CN(C)C)CC1
# Outline: as §1
# [3] = compound: CC(C)(C)Cn1c(N)nc2ccc(-c3[nH]c(C(C)(C)C)nc3-c3ccc(F)cc3)nc21 [ralimetinib]
# Outline: as §1
# [4] = compound: CC(C)(O)CC(=O)NCCn1ccc2ncnc(Nc3ccc(Oc4cccc(C(F)(F)F)c4)c(Cl)c3)c21
# Outline: as §1
# [5] = compound: CC1=C(C2=C(C=C1)C(=O)C3=CC=CC=C3N2CCCN)C
# Outline: as §1
# [6] = compound: CC1=C(C=C(C=C1)NC(=O)C2=CC(=CC=C2)C(C)(C)C#N)NC3=CC4=C(C=C3)N=CN(C4=O)C
# Outline: as §1
# [7] = compound: CC1=C(C=C(C=C1)NC(=O)C2=CC(=CC=C2)N(C)C)NC(=O)C3=CC=C(C=C3)O
# Outline: as §1
# [8] = compound: CC1=CC=C(C=C1)SC2=C3C=C(SC3=CN=C2)C(=O)N
# Outline: as §1
# [9] = compound: CCCS(=O)(=O)Nc1ccc(F)c(C(=O)c2c[nH]c3ncc(Cl)cc23)c1F
# Outline: as §1
# [10] = compound: CCN(CCCOc1ccc2c(Nc3cc(CC(=O)Nc4cccc(F)c4)[nH]n3)ncnc2c1)CCOP(=O)(O)O [barasertib]
# Outline: as §1
# [11] = compound: CC[C@@H]1C(=O)N(C)c2cnc(Nc3ccc(C(=O)N[C@H]4CC[C@H](N5CCN(CC6CC6)CC5)CC4)cc3OC)nc2N1C(C)C [volasertib]
# Outline: as §1
# [12] = compound: CCn1c(C(=O)N(C2CC2)C2CC2)cc2c3c(ncn3C)c(Nc3cc(C)n(C)n3)nc21
# Outline: as §1
# [13] = compound: CCn1cc(-c2ccnc3[nH]c(-c4cccc(CN(C)C)c4)cc23)c(-c2ccc(NC(=O)N(C)C)cc2)n1
# Outline: as §1
# [14] = compound: CN1CCC(CNc2ccc3ncc(-c4cccc(OC(F)(F)F)c4)n3n2)CC1
# Outline: as §1
# [15] = compound: CN1CCN(CCOc2cc(OC3CCOCC3)c3c(Nc4c(Cl)ccc5c4OCO5)ncnc3c2)CC1 [saracatinib]
# Outline: as §1
# [16] = compound: CN1CCN(c2nc(C3=C(c4c[nH]c5ccccc45)C(=O)NC3=O)c3ccccc3n2)CC1 [sotrastaurin]
# Outline: as §1
# [17] = compound: CC(C)C1=C2N=C(C=C(N2N=C1)NCC3=CC=CC=C3)NCCCCCCN
# Outline: as §1
# [18] = compound: CC1=C(C(CC(=O)N1)C2=CC=C(C=C2)C(F)(F)F)C(=O)NC3=C(C=C4C(=C3)C=NN4)F
# Outline: as §1
# [19] = compound: CCCS(=O)(=O)Nc1ccc(F)c(C(=O)c2c[nH]c3ncc(-c4ccc(Cl)cc4)cc23)c1F [vemurafenib]
# Outline: as §1
# [20] = compound: CC[C@@H]1C(=O)N(C)c2cnc(Nc3ccc(C(=O)NC4CCN(C)CC4)cc3OC)nc2N1C1CCCC1
# Outline: as §1
# Sequence of UniProt Q9H3Z4 (Q9H3Z4 whole entry, looked up): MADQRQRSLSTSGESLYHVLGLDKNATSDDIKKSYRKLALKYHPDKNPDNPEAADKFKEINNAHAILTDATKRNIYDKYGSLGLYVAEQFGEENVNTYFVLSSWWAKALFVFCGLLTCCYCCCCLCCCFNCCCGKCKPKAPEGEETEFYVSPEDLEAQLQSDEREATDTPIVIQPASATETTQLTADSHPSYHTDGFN
# Sequence of UniProt Q96JB2 (Q96JB2 whole entry, looked up): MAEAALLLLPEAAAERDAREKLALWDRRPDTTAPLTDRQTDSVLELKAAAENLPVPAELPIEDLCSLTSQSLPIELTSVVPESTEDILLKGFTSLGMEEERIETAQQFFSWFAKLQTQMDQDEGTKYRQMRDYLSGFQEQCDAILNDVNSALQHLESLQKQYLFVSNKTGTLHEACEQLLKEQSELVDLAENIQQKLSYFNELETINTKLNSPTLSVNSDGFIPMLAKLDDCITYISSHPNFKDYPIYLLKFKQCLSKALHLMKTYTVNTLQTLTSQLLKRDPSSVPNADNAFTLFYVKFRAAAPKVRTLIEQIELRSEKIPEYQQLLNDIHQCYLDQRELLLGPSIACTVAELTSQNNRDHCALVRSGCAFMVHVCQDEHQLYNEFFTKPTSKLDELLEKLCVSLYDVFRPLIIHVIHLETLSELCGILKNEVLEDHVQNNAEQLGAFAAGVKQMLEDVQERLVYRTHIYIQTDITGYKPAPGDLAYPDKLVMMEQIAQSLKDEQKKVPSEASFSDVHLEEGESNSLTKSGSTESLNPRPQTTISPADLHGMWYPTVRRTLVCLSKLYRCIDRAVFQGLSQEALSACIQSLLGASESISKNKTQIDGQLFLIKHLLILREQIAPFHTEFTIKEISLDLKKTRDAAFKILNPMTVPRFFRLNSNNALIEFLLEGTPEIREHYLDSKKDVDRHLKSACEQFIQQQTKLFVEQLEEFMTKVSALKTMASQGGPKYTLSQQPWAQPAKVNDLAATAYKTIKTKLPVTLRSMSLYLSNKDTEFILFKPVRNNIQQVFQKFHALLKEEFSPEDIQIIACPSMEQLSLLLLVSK
# Sequence of UniProt P12111 (P12111 whole entry, looked up): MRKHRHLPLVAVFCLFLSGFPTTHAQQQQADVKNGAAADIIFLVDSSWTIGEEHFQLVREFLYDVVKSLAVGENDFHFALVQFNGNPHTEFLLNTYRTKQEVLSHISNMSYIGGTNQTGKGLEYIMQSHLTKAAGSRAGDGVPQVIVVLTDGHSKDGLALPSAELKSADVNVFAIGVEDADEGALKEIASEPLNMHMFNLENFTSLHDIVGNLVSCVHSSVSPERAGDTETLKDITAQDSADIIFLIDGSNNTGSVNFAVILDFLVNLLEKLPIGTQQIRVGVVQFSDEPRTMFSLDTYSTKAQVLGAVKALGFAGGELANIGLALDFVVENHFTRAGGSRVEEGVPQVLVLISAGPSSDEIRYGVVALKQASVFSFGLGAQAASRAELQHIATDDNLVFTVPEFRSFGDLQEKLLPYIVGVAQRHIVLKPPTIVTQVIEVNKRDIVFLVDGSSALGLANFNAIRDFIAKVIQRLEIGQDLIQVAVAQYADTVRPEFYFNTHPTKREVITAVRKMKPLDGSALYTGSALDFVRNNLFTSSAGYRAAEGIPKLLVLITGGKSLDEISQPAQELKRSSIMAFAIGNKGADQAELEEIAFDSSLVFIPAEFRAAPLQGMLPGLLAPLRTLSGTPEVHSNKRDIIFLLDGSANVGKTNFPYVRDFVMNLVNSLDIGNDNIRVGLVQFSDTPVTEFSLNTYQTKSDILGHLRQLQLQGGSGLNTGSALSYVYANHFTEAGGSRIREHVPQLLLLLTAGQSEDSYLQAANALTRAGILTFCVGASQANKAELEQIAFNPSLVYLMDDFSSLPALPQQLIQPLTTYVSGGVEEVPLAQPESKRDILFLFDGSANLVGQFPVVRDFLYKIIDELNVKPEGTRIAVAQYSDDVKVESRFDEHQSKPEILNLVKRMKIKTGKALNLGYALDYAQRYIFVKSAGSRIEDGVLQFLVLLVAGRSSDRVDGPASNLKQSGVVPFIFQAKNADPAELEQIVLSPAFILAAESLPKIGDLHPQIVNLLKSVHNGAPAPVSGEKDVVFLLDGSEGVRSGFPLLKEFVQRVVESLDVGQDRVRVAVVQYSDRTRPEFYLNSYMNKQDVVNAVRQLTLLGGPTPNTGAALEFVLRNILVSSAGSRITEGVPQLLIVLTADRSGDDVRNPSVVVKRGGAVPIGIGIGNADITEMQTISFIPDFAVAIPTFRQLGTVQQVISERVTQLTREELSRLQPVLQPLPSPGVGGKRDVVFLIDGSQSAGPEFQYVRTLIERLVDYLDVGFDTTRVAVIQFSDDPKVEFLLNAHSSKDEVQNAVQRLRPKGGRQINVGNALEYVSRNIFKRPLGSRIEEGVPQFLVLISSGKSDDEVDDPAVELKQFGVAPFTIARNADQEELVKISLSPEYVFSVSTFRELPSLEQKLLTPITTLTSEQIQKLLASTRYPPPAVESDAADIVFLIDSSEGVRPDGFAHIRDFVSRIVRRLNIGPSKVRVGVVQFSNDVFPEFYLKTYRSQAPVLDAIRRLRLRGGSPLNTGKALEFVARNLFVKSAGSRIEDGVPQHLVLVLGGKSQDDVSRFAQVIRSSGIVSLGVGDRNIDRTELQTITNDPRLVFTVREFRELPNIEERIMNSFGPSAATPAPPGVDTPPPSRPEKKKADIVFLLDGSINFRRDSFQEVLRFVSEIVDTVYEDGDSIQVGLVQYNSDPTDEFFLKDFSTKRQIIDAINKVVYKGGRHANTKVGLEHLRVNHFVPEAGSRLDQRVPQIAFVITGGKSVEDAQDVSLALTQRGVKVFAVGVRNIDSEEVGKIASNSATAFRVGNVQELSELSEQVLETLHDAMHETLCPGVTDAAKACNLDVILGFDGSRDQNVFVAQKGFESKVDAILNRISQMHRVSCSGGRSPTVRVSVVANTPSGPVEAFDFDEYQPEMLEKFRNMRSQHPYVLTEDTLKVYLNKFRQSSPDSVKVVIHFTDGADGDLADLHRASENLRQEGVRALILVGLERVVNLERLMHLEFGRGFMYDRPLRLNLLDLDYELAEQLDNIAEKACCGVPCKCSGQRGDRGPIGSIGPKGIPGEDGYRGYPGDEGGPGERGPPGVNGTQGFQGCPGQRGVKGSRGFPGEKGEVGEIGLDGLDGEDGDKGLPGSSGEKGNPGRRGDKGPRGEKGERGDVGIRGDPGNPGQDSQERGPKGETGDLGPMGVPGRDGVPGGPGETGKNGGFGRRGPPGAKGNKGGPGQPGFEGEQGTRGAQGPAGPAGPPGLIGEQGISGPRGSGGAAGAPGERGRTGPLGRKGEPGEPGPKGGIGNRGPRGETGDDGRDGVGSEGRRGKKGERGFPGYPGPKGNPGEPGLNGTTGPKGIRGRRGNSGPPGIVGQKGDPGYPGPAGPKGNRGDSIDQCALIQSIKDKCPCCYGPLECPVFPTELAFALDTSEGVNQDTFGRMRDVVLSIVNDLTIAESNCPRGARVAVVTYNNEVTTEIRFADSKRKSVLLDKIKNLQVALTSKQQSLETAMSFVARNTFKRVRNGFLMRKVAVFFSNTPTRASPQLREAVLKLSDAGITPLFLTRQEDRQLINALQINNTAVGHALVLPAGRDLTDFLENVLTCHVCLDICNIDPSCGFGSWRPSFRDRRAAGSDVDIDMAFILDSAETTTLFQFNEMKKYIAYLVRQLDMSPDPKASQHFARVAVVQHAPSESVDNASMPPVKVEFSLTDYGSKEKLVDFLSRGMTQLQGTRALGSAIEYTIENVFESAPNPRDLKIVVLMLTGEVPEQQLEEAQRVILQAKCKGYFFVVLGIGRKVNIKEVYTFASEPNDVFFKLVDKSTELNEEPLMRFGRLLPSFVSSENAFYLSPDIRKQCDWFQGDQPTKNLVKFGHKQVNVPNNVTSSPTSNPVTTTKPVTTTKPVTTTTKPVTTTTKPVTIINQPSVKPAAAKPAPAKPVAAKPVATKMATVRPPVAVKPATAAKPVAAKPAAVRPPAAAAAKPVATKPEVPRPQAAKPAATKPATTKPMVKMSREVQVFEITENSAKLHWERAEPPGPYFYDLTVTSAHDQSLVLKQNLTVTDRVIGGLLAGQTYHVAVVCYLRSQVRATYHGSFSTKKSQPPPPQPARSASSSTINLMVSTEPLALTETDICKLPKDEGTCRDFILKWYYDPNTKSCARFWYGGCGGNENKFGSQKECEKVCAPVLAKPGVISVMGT
# Sequence of UniProt O95628 (O95628 whole entry, looked up): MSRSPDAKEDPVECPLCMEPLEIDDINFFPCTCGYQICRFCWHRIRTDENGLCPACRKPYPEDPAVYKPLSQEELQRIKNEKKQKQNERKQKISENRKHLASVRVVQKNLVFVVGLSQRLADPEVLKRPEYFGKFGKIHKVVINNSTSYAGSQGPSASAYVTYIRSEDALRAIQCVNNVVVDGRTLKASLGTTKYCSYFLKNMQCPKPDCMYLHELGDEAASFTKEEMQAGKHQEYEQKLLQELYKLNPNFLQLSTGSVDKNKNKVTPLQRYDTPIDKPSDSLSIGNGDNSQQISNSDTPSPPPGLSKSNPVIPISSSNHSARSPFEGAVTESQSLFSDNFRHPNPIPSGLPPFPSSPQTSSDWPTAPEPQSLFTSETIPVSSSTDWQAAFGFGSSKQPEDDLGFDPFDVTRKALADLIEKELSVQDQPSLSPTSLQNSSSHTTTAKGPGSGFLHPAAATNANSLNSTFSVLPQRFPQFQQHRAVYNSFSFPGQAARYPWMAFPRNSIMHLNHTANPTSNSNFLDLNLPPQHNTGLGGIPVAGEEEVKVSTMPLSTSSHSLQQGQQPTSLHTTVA
# Sequence of UniProt Q9BW66 (Q9BW66 whole entry, looked up): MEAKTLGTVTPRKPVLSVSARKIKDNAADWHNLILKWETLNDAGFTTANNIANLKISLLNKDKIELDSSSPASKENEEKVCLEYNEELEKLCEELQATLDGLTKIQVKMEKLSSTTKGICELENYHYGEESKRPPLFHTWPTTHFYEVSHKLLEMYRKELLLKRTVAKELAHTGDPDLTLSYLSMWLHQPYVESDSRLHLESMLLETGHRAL
Target,log2 fold change [1],log2 fold change [2],log2 fold change [3],log2 fold change [4],log2 fold change [5],log2 fold change [6],log2 fold change [7],log2 fold change [8],log2 fold change [9],log2 fold change [10],log2 fold change [11],log2 fold change [12],log2 fold change [13],log2 fold change [14],log2 fold change [15],log2 fold change [16],log2 fold change [17],log2 fold change [18],log2 fold change [19],log2 fold change [20]
CHMP4A (UniProt H0YIN6),-0.077,-0.203,-0.253,-0.354,-0.055,0.33,0.15,-0.159,0.049,-0.012,0.024,-0.495,-0.274,0.158,0.201,-0.088,–,–,–,–
DIAPH1 (UniProt H9KV28),-0.063,0.024,-0.022,-0.106,–,0.004,0.009,-0.03,-0.01,0.091,-0.046,-0.046,-0.07,0.153,–,-0.001,-0.083,0.032,0.098,-0.049
CNOT4 isoform 9 (UniProt O95628),0.052,-0.019,0.043,-0.084,0.032,-0.138,-0.02,0.013,0.014,-0.195,-0.03,0.015,-1.23 (active),0.22,0.1,0.075,-0.003,–,0.027,0.028
DHRS13 (UniProt Q6UX07),-0.106,-0.003,0.094,-0.111,-0.292,0.03,-0.009,0.111,0.291,0.236,-0.274,0.077,–,–,-0.031,0.095,-0.073,0.082,–,–
CIC (UniProt I3L2J0),0.036,0.044,0.055,-0.083,-0.044,0.029,0.02,0.028,-0.043,0.4 (active),-0.032,0.001,-0.05,-0.004,0.021,-0.016,0.013,0.054,-0.077,-0.057
DBF4 (UniProt Q9UBU7),-0.06,–,-0.048,-0.017,-0.058,-0.012,-0.042,–,–,0.054,–,0.001,-0.003,-0.245,0.001,-0.004,-0.01,-0.062,0.001,-0.015
CLASP1 (UniProt Q7Z460),–,0.013,0.02,0.024,0.004,0.02,0.036,0.001,0.013,0.048,-0.018,0.039,-0.043,0.042,0.028,-0.022,0.01,0.018,0.025,-0.03
DDR1 isoform 5 (UniProt Q08345),0,–,0.205,0.021,-0.099,0.38,0.117,–,–,0.169,–,0.013,0.043,-0.479 (active),-0.142,-0.019,–,-0.117,–,0.064
DCTN1 (UniProt Q14203),-0.005,0.01,0.013,-0.02,0.011,-0.013,0.009,0.011,0.008,0.021,-0.048,0.002,0.034,-0.034,0.029,-0.003,-0.006,0.001,-0.025,-0.021
CMIP (UniProt Q8IY22),0.057,0.024,0,0.004,-0.021,0,0.029,0.004,0.023,0.04,-0.057,0.043,-0.043,-0.054,0.014,0.017,-0.011,0.001,0.009,-0.055
DNAH5 (UniProt Q8TE73),-0.064,-0.009,-0.045,-0.138,0.014,–,0.019,0.086,0.074,0.006,0.02,-0.035,-0.481 (active),0.122,0.007,–,0.076,0.062,0.007,–
CIC (UniProt I3L1Q4),0.005,–,–,–,–,–,–,–,–,-0.169,–,–,–,–,–,–,–,–,–,–
COG3 (UniProt Q96JB2),0.026,-0.008,0.052,-0.042,-0.019,0.02,0.044,0.02,0.012,0.041,-0.071,0.042,-0.038,0.012,0.046,0.008,-0.04,0.006,0.004,-0.056
COL6A3 (UniProt P12111),-0.087,–,0.174,-0.132,-0.099,-0.021,-0.54 (active),–,–,0.347,–,0.086,0.254,-0.19,-0.039,0.031,0.047,-0.066,–,–
DENND1B (UniProt Q6P3S1),0.405,-0.034,-0.039,-0.114,0.174,0.031,-0.003,0.011,-0.036,0.01,-0.05,-0.134,0.022,-0.024,-0.018,0.04,-0.087,0.151,0.128,–
CINP isoform 3 (UniProt Q9BW66),0,-0.012,0.047,-0.051,-0.168,0.039,0.009,-0.005,0.01,0.052,-0.05,-0.033,-0.331,0.189,0.047,0.014,–,0.072,-0.071,0.098
DONSON (UniProt Q9NYP3),0.059,0.002,-0.033,0.074,-0.037,0.062,-0.096,-0.013,0.017,-0.03,0.026,-0.036,-0.026,-0.206,0.013,0.016,-0.022,-0.071,–,–
DNAJC5 (UniProt Q9H3Z4),-0.029,-0.072,-0.013,-0.043,-0.008,0.048,-0.036,-0.116,-0.02,0.008,0.012,0.015,-0.476 (active),0.243,0.01,0.041,-0.044,0.06,0.001,-0.031
